Assay results: PubChem BioAssay (EPA / NIEHS)
Results filed as inconclusive are left out. Active and inactive are the calls of the source. Rule for the calls, unless noted: active = hit-call score of the fitted dose curve at least 0.9, where 1 is the maximum; inconclusive = response in the unintended direction; inactive = score below 0.9.

Legend:
[1] = IUF_NPC2a_radial_glia_migration_120hr: Leibniz Research Institute for Environmental Medicine (IUF) 120-hour Neural Progenitor Cell Migration Assay for Radial Glia Migration (NPC2a) (AID 2284298; active = hit-call score of the fitted dose curve at least 0.9, where 1 is the maximum; inactive = score below 0.9)
In short: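 Single 0.3 mm primary human fetal-cortex (GW 16-19) NPC spheres were plated on poly-D-lysine/laminin in N2 differentiation medium and exposed from day 0 for 120 h, half-medium refreshed day 3. Migration distance came from Hoechst nuclei-density imaging, relative to DMSO.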

[2] = IUF_NPC2a_radial_glia_migration_72hr: Leibniz Research Institute for Environmental Medicine (IUF) 72-hour Neural Progenitor Cell Migration Assay for Radial Glia Migration (NPC2a) (AID 2284299; active = hit-call score of the fitted dose curve at least 0.9, where 1 is the maximum; inactive = score below 0.9)
In short: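 Primary hNPC spheres, fetal brain GW 16-19, on PDL/laminin; DMEM/F12 3:1 + 1% N2. Compound dosed day 0, 7 conc. + SC, half-medium refresh day 3. 72 h brightfield, migration distance core-to-front (um), 4 directions averaged.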

[3] = IUF_NPC2b_neuronal_migration_120hr: Leibniz Research Institute for Environmental Medicine (IUF) 120-hour Neural Progenitor Cell Migration Assay for Neuron Migration (NPC2b) (AID 2284300; active = hit-call score of the fitted dose curve at least 0.9, where 1 is the maximum; inactive = score below 0.9)
In short: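 Primary human fetal cortex neural progenitor spheres (0.3 mm) plated on poly-D-lysine/laminin in N2 differentiation medium, exposed 120 h with half-medium refresh at day 3. TUBB3-stained neuron distance from sphere core, normalized to radial glia migration, versus DMSO.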

[4] = IUF_NPC3_neuronal_differentiation_120hr: Leibniz Research Institute for Environmental Medicine (IUF) 120-hour Neuronal Differentiation Assay (NPC3) (AID 2284301; active = hit-call score of the fitted dose curve at least 0.9, where 1 is the maximum; inactive = score below 0.9)
In short: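 Single 0.3 mm neurospheres from human fetal cortex were plated in differentiation medium containing test compound. Medium was half-replaced on day 3. After 120 h cells were fixed, immunostained and imaged, and neuronal fraction was scored against DMSO control.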

[5] = IUF_NPC4_neurite_length_120hr: Leibniz Research Institute for Environmental Medicine (IUF) 120-hour Neuronal Morphology Assay for Neurite Length (NPC4) (AID 2284302; active = hit-call score of the fitted dose curve at least 0.9, where 1 is the maximum; inactive = score below 0.9)
In short: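 Read-out is mean neurite length in µm of TUBB3-positive neurons, skeletonized from high-content fluorescence images after 120 h. Single 0.3 mm primary human neural progenitor spheres differentiated on poly-D-lysine/laminin under continuous compound exposure; DMSO was baseline.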

[6] = IUF_NPC5_oligodendrocyte_differentiation_120hr: Leibniz Research Institute for Environmental Medicine (IUF) 120-hour Oligodendrocyte Differentiation Assay (NPC5) (AID 2284304);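 note: primary human fetal neural progenitor spheres plated to migrate and differentiate; share of O4-positive cells among Hoechst nuclei found by CNN image analysis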
In short: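 Primary human fetal (GW 16-19) neural progenitor spheres (0.3 mm) plated on poly-D-lysine/laminin in N2 differentiation medium, exposed from day 0 for 120 h with half-medium refresh at day 3; O4-positive cells as percent of Hoechst nuclei, CNN-identified, versus DMSO.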

[7] = IUF_NPC4_neurite_area_120hr: Leibniz Research Institute for Environmental Medicine (IUF) 120-hour Neuronal Morphology Assay for Neurite Area (NPC4) (AID 2284305)
In short: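 Neurite area is read out as the mean pixel area, excluding nuclei, of skeletonized TUBB3-positive neurons imaged after 120 h. Primary human neural progenitor spheres differentiated on poly-D-lysine/laminin with compound present from day 0. Activity was referenced to DMSO controls.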

[8] = IUF_NPC2-5_cytotoxicity_72hr: Cytotoxicity Assessment at 72 hours in the Leibniz Research Institute for Environmental Medicine (IUF) Neural Progenitor Cell Migration and Differentiation Assay for Cytotoxicity (NPC2-5) (AID 2284306);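 note: LDH release into supernatant measured by resorufin fluorescence marking membrane damage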
In short: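 Membrane integrity loss was scored from fluorescence (RFU) of resorufin generated by LDH in culture supernatant, 72 h after dosing. Differentiating human progenitor spheres received seven serial compound concentrations alongside a solvent control.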

[9] = IUF_NPC2-5_cytotoxicity_120hr: Cytotoxicity Assessment at 120 hours in the Leibniz Research Institute for Environmental Medicine (IUF) Neural Progenitor Cell Migration and Differentiation Assay (NPC2-5) (AID 2284307)
In short: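 Human fetal neural progenitor spheres (0.3 mm, GW 16-19 cortex) were plated on poly-D-lysine/laminin in N2 differentiation medium and exposed for 120 h, with half-medium refresh at day 3. LDH release into supernatant was read by resorufin fluorescence.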

[10] = IUF_NPC2-5_cell_number_120hr: Cell Number Assessment at 120 hours in the Leibniz Research Institute for Environmental Medicine (IUF) Neural Progenitor Cell Migration and Differentiation Assay (NPC2-5) (AID 2284308; active = hit-call score of the fitted dose curve at least 0.9, where 1 is the maximum; inactive = score below 0.9;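 note: count of Hoechst-stained nuclei in migration zone around plated human neural progenitor spheres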)
In short: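 Primary human fetal neural progenitor spheres (GW 16-19, 0.3 mm) plated on poly-D-lysine/laminin in N2 differentiation medium, exposed from day 0 for 120 h with half-medium refresh at day 3; Hoechst-positive nuclei counted in migration area versus DMSO control.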

[11] = IUF_NPC2-5_viability_120hr: Viability Assessment at 120 hours in the Leibniz Research Institute for Environmental Medicine (IUF) Neural Progenitor Cell Migration and Differentiation Assay (NPC2-5) (AID 2284312; active = hit-call score of the fitted dose curve at least 0.9, where 1 is the maximum; inactive = score below 0.9)
In short: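 Alamar blue resorufin fluorescence read after 5 days of differentiation, with compound present from day 0 and replenished at day 3. Primary hNPC spheres on laminin-coated plates, 37C; seven concentrations plus solvent control, fitted against DMSO.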

[12] = VALA_TUBHUV_Agonist_CellCount: Viability Assessment in the VALA Sciences human Umbilical Vein Endothelial Tubule Formation (TUBHUV) Agonism Assay (AID 2284309)
In short: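 HUVEC co-cultured 1:3 with HDF for 3 days in 10 ng/ml VEGF, then compounds added in VEGF medium for a further 3 days (72 h). Nuclear-stain/CD31 imaging cell count. Positive-direction fit versus 0.1% DMSO vehicle.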

[13] = VALA_TUBIPS_Agonist_TubuleLength: VALA Sciences human iPS-derived Endothelial Tubule Formation (TUBIPS) Agonism Assay (AID 2284311)
In short: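 Human iPS-derived endothelial cells were exposed to compound for 72 h. Tubule formation was imaged by high-content fluorescence and scored as gain of signal relative to DMSO vehicle (agonist mode).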

[14] = VALA_TUBIPS_Antagonist_TubuleLength: VALA Sciences human iPS-derived Endothelial Tubule Formation (TUBIPS) Antagonist Assay (AID 2284313)
In short: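 Cells grown 3 days with 10 ng/ml VEGF, then exposed to compounds in VEGF medium for another 3 days. After fixation, nuclear stain and CD31 immunofluorescence imaging gave mean total tubule length against 0.1% DMSO; suramin (100 uM) inhibition control.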

[15] = VALA_MIGHUV2_Bcatenin: VALA Sciences human Umbilical Vein Endothelial Cell Migration (MIGHUV) Assay, Nuclear Translocation of beta-Catenin after Recovery (AID 2284315)
In short: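 HUVEC (4000 cells/well) scratch-wounded, dosed within 30 min over 6 concentrations in triplicate, recovered 24 h. After fixation, Hoechst and anti-beta-catenin immunofluorescence imaged for nuclear CTNB. Gain of signal versus 0.1% DMSO.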

[16] = VALA_MIGHUV2_WoundArea: VALA Sciences human Umbilical Vein Endothelial Cell Migration (MIGHUV) Assay, Area of Scratch Wound after Recovery (AID 2284316)
In short: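 HUVEC seeded at 9000 cells/well, scratched after 24 h; test chemical added within 30 min, 6-point concentration response in triplicate (0.1% DMSO vehicle). After 24 h wound recovery, cells fixed and Hoechst-stained nuclei in wound area imaged; Cytochalasin D reference control.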

[17] = CCTE_Mundy_HCI_iCellGluta_NOG_NeuriteLength: CCTE's Neurite Outgrowth Assay in iCellGluta cells for Neurite Length, Mundy Lab (AID 2284318)
In short: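 Automated high-content imaging of betaIII-tubulin (Alexa Fluor-488) and Hoechst-stained cells gave neurite length, normalized to the DMSO baseline.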

[18] = VALA_TUBHUV_Antagonist_CellCount: Viability Assessment in the VALA Sciences human Umbilical Vein Endothelial Tubule Formation (TUBHUV) Antagonism Assay (AID 2284310)
In short: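 HUVEC co-cultured with HDF (1:3) 3 days in 10 ng/ml VEGF, then 3 days with compounds in VEGF medium. Fixed, nuclear stain and CD31 immunofluorescence, imaged; cell counts fitted versus 0.1% DMSO, loss of signal read as lower viability.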

[19] = VALA_MIGHUV2_CellCount: Viability Assessment in the VALA Sciences human Umbilical Vein Endothelial Cell Migration (MIGHUV) Assay, Area of Scratch Wound after Recovery (AID 2284314)
In short: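 Scratch-wounded HUVEC monolayers received test chemical within 30 min, 6-point concentration response in triplicate, 0.1 % DMSO vehicle. After 24 h wound recovery, fixed cells were Hoechst-stained and nuclei imaged; loss of signal versus DMSO indicates reduced viability.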

IYD (gene 389434) = assay: CCTE_GLTED_hIYD: CCTE's human Iodotyrosine Deiodinase (xIYD) Inhibition Assay, Great Lakes Toxicology and Ecology Division (GLTED) Lab (AID 2284317);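 note: cell-free human IYD enzyme made in baculovirus insect cells; iodide freed from monoiodotyrosine measured by cerium arsenite color change at 420 nm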
In short: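 Absorbance change at 420 nm from the iodide-catalysed cerium-arsenic reaction reports free iodide released by human IYD from monoiodotyrosine. Enzyme, substrate and chemical are incubated 3 h; loss of signal is fitted relative to DMSO baseline.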

Measured: AC50

CSC(=O)c1cccc2nnsc12
inactive: [1] | [2] | [3] | [4] | [5] | [6] | [7] | [8] | [9] | [10] | [11]

S=C(S)NCCNC(=S)S.[Mn+2].[S-]C([S-])=NCCN=C([S-])[S-].[Zn+2]
inactive: [1] | [2] | [3] | [4] | [5] | [6] | [7] | [8] | [9] | [10] | [12] | [13] | [11] | [14] | [15] | [16] | [17]

N[C@@H](Cc1cc(I)c(Oc2ccc(O)c(I)c2)c(I)c1)C(=O)O
inactive: [12] | [18] | [13] | [14] | [15]

O=C(O)c1ccccc1
inactive: [1] | [2] | [3] | [4] | [5] | [6] | [7] | [8] | [9] | [10] | [11]

Cc1nn(C)c(Oc2ccccc2)c1C=NOCc1ccc(C(=O)OC(C)(C)C)cc1
active: [1] 5.23 µM | [2] 2.48 µM | [3] 6.63 µM | [10] 5.04 µM | [17] 0.353 µM
inactive: [4] | [5] | [6] | [7] | [8] | [9] | [11]

CCN(CC)C(=O)c1cccc(C)c1
inactive: [1] | [2] | [3] | [4] | [5] | [6] | [7] | [8] | [9] | [10] | [11]
active: [17] 50.5 µM

CC(C)CCCCCCc1ccc(O)cc1
active: IYD (gene 389434) 48.4 µM
inactive: [12] | [13] | [14] | [19]

S=C([S-])NCCNC(=S)[S-].[Mn+2]
inactive: [1] | [2] | [3] | [4] | [5] | [6] | [7] | [8] | [9] | [10] | [11]

CC(C)(c1ccc(O)cc1)c1ccc(O)cc1
inactive: [1] | [2] | [3] | [4] | [5] | [6] | [7] | [8] | [9] | [10] | [12] | [18] | [13] | [11] | [14] | [19] | [15] | [16] | IYD (gene 389434)

CCCN(CCC)C(=O)SCC
inactive: [1] | [2] | [3] | [4] | [5] | [6] | [7] | [8] | [9] | [10] | [11] | [17]

CCOC(=O)C(C)Oc1ccc(Oc2nc3ccc(Cl)cc3o2)cc1 (configuration not stated)
inactive: IYD (gene 389434)

C#CCOC(=O)[C@@H](C)Oc1ccc(Oc2ncc(Cl)cc2F)cc1
inactive: [1] | [2] | [3] | [4] | [5] | [7] | [8] | [9] | [10] | [11]
active: [17] 22 µM
